From article PMC5540273 (PLoS ONE, 2017)
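Also: KINOMEscan kinase panel screen.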

These compounds were tested on IRAK4. Settings: concentration: 1 μM, replicates: in singlicate; n = 1.
`COc1cc2ncn(-c3cc(OCc4ccncc4)c(C(N)=O)s3)c2cc1OC` [GSK336313] was tested, and the “%Inh” value was 0%.
In the case of `OCCCNc1nccc(-c2c(-c3cccc(C(F)(F)F)c3)nn3cc(C(F)(F)F)ccc23)n1` [GW630813], the “%Inh” value is reported as 2%.
In the case of `Cc1ccc(Oc2ccc(Nc3ncnc4cc[nH]c34)cc2C)cn1`, the “%Inh” value is reported as 0%.
`COc1cc(Nc2nccc(N3CCC(NC(=O)C(C)c4ccc(Cl)cc4)C3)n2)cc(OC)c1OC` (centres unmarked) [GSK1379757] was tested, and the “%Inh” value was 10%.
`Nc1nc(N)c2nc(-c3ccccc3)[nH]c2n1` [SKF-12778] was tested, and the “%Inh” value was 3%.
`COc1cc(OC)cc(-c2cc3cnc(N)nc3nc2NC(=O)NC(C)(C)C)c1` was tested, and the “%Inh” value was 0%.
`COc1cc2nccc(Nc3cccc(Oc4ccccc4)c3)c2cc1OC.Cl` [GW284543] was tested, and the “%Inh” value was 0%.
For `CCn1c(-c2ccoc2)nc2cnccc21` [SB-733887], the “%Inh” value was 50%.
With `CCn1c(-c2nonc2N)nc2ccccc21` [SB-693162/GW549034] the “%Inh” value was 48%.
`COC(=O)c1c(-c2ccccc2)c2cc(C)ccc2c(=O)n1Cc1ccccc1` was tested, and the “%Inh” value was 20%.
`CCCNC(=O)Nc1ccc(Oc2ncnc3ccn(C)c23)cc1` was tested, and the “%Inh” value was 15%.
With `COc1ccc(-c2coc3ccc(-c4nnc(SCc5cccc(C#N)c5)o4)cc23)cc1` the “%Inh” value was 0%.
`CCC(=O)c1c(-c2ccccc2)c2cc(Cl)ccc2c(=O)n1Cc1cc(S(C)(=O)=O)n(CC(F)F)n1` was tested, and the “%Inh” value was 27%.
With `CN1C(=O)C(Nc2ccccc2)=C(c2ccccc2)C1=O` [SB-300079] the “%Inh” value was 0%.
